Experimental data published in PubChem BioAssay (NCI).
This is part of a sample that, as a whole, favours compounds with a hit. Of some 83,000 tested, about 20% had one in any assay.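 Plates (96-well) were seeded with cells, treated with compound at one concentration, and incubated for 48 hours before percent growth was determined.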 Active and inactive are the calls of the source. Rule for the calls: active = growth percent below 10; inactive = the rest.

test system: ACHN renal; experiment: NCI-60 one-dose screen, 48 h (100 = growth as untreated, 0 = no growth, -100 = all killed); conditions: 10 µM unless noted

Structure (SMILES)	growth
N=C(N)c1ccc(-c2ccc(-c3ccco3)o2)cc1F	12.2% (inactive)
CCOC(=O)Cn1c(-c2nonc2NC(=O)c2ccccc2F)nc2ccccc21	46.5% (inactive)
CC(C)OC1OC(OC(C)C)C(OC(C)C)OC1OC(C)C (configuration not stated)	95.1% (inactive)
Cc1nn(-c2ccccc2)c2nc3c(nc12)C1=NCCN1C(c1ccc(Cl)cc1)N3 (configuration not stated)	87.3% (inactive)
COc1ccc(-c2ccc(-c3ccc(C(=N)N)s3)s2)cc1	-92.8% (active)
N=C(N)c1ccc(-c2ccc(-c3cccs3)s2)cc1F	-84.5% (active)
CCS(=O)(=O)Nc1cccc(Nc2c3cccc(C)c3nc3c(C)cccc23)c1OC	-1.64% (active)
N/C(=N\O)c1ncc(-c2ccc(C(F)(F)F)cc2)c(NC2CCCCCC2)n1	-64.3% [100 µM] (active)
COc1cc(/C=C/c2cc(/C=C/c3ccc(O)c(OC)c3)n(C(=O)Nc3ccc(F)c(Cl)c3)n2)ccc1O	5.73% (active)
Cc1cc(Nc2c3ccccc3nc3ccccc23)ccc1NS(C)(=O)=O	9.04% (active)
COc1cc2ccc(C(C)=O)cc2cc1OC	91.9% (inactive)
Cc1ccccc1Nc1n[nH]c(Cc2ccccc2)n1	106% (inactive)
CNC1=C([N+](=O)[O-])C(c2ccccc2O)C(C#N)=C(c2cccs2)O1 (configuration not stated)	94.8% (inactive)
CCN(C(=O)CCl)C(C)(C)C(SSSC(c1ccc(Cl)cc1)C(C)(C)N(CC)C(=O)CCl)c1ccc(Cl)cc1 (configuration not stated)	78.2% (inactive)
COc1cc2c(cc1OC)-c1cc(OC)c(OC)cc1C(CN(C)C)C2 (configuration not stated)	44.6% [100 µM] (inactive)
CCCCOC(=O)c1cc(O)c(O)c(O)c1	75% (inactive)
FC(F)(F)c1cc(-c2nnc3n2N=C(Cl)CS3)cc(C(F)(F)F)c1	110% (inactive)
COc1cc2ncnc(Nc3ccc(S(=O)(=O)Nc4cc(C)on4)cc3)c2cc1OCCCN1CCN(c2ccc([N+](=O)[O-])cc2)CC1	109% (inactive)
COc1ccc(/C=N/NC(N)=S)c(OC)n1	100% (inactive)
O=C1c2cccc3cccc(c23)C(=O)N1CCCCCCCCCCN1C(=O)c2cccc3cccc(c23)C1=O	96.2% (inactive)
O=C1OC(/C=C/c2ccccc2)=NC/1=C/c1ccccc1[N+](=O)[O-]	91.8% (inactive)
C=C(c1ccc(C(=O)NCCCn2ccnc2)cc1)c1cc2c(cc1C)C(C)(C)CCC2(C)C	-16.6% (active)
O=[N+]([O-])c1ccc(Sc2nc(Cl)nc(NC3CCCC3)n2)cc1	-100% [100 µM] (active)
CC(C)(C)c1cc(C[P+](c2ccccc2)(c2ccccc2)c2ccccc2)cc(C(C)(C)C)c1O	-10.8% (active)
N#Cc1ccc(-c2ccc(-c3cccs3)o2)cc1F	64% (inactive)
Cc1cccc2nc3ccccc3c(Nc3ccc(NS(C)(=O)=O)cc3)c12	-27.1% (active)
COc1cc(OC)cc(-c2ccc(-c3ccc(C(=N)N)s3)s2)c1	-76% (active)
C=C1C(=O)O[C@H]2[C@H]1CC/C(COC(=O)NCc1[nH]nc3ccccc13)=C\CC[C@@]1(C)O[C@@H]21	14.4% (inactive)
COC(=O)[C@H](Cc1cn(C)cn1)NC(=O)[C@H](CC(C)C)NC(=O)Nc1cc(C(F)(F)F)cc(C(F)(F)F)c1	-100% [100 µM] (active)
CCOC(=O)C(CCCCC(NC(C)=O)(C(=O)OCC)C(=O)OCC)(NC(C)=O)C(=O)OCC	104% (inactive)

test system: CAKI-1 renal; experiment: as above; conditions: 10 µM unless noted

Structure (SMILES)	growth
N=C(N)c1ccc(-c2ccc(-c3ccco3)o2)cc1F	23.1% (inactive)
CCOC(=O)Cn1c(-c2nonc2NC(=O)c2ccccc2F)nc2ccccc21	25% (inactive)
CC(C)OC1OC(OC(C)C)C(OC(C)C)OC1OC(C)C (configuration not stated)	93.9% (inactive)
Cc1nn(-c2ccccc2)c2nc3c(nc12)C1=NCCN1C(c1ccc(Cl)cc1)N3 (configuration not stated)	82.6% (inactive)
COc1ccc(-c2ccc(-c3ccc(C(=N)N)s3)s2)cc1	-82.8% (active)
N=C(N)c1ccc(-c2ccc(-c3cccs3)s2)cc1F	-72.6% (active)
Cc1csc(N/N=C/c2ccncc2)n1	99.5% (inactive)
CCCCCCCCCCCCCCCC1=NCCN1	81.3% (inactive)
CCS(=O)(=O)Nc1cccc(Nc2c3cccc(C)c3nc3c(C)cccc23)c1OC	10.7% (inactive)
N/C(=N\O)c1ncc(-c2ccc(C(F)(F)F)cc2)c(NC2CCCCCC2)n1	-76.4% [100 µM] (active)
N/N=C(\C(=N\N)c1ccccc1)c1ccccc1	99.9% (inactive)
COc1cc(/C=C/c2cc(/C=C/c3ccc(O)c(OC)c3)n(C(=O)Nc3ccc(F)c(Cl)c3)n2)ccc1O	-39.1% (active)
Cc1cc(Nc2c3ccccc3nc3ccccc23)ccc1NS(C)(=O)=O	29% (inactive)
O=C(CC(=O)c1ccccc1F)Nc1ccc([N+](=O)[O-])cc1	106% (inactive)
Cc1ccccc1Nc1n[nH]c(Cc2ccccc2)n1	101% (inactive)
CNC1=C([N+](=O)[O-])C(c2ccccc2O)C(C#N)=C(c2cccs2)O1 (configuration not stated)	78% (inactive)

Structure (SMILES)	growth
CCCCOC(=O)c1cc(O)c(O)c(O)c1	70.5% (inactive)
COc1cc2ncnc(Nc3ccc(S(=O)(=O)Nc4cc(C)on4)cc3)c2cc1OCCCN1CCN(c2ccc([N+](=O)[O-])cc2)CC1	92.8% (inactive)
COc1ccc(/C=N/NC(N)=S)c(OC)n1	113% (inactive)
O=C1c2cccc3cccc(c23)C(=O)N1CCCCCCCCCCN1C(=O)c2cccc3cccc(c23)C1=O	98% (inactive)
O=C1OC(/C=C/c2ccccc2)=NC/1=C/c1ccccc1[N+](=O)[O-]	88.7% (inactive)
C=C(c1ccc(C(=O)NCCCn2ccnc2)cc1)c1cc2c(cc1C)C(C)(C)CCC2(C)C	-35.6% (active)
O=[N+]([O-])c1ccc(Sc2nc(Cl)nc(NC3CCCC3)n2)cc1	-91.4% [100 µM] (active)
CC(C)(C)c1cc(C[P+](c2ccccc2)(c2ccccc2)c2ccccc2)cc(C(C)(C)C)c1O	-2.21% (active)
N#Cc1ccc(-c2ccc(-c3cccs3)o2)cc1F	78.1% (inactive)
Cc1cccc2nc3ccccc3c(Nc3ccc(NS(C)(=O)=O)cc3)c12	23.4% (inactive)
COc1cc(OC)cc(-c2ccc(-c3ccc(C(=N)N)s3)s2)c1	-86.4% (active)
C=C1C(=O)O[C@H]2[C@H]1CC/C(COC(=O)NCc1[nH]nc3ccccc13)=C\CC[C@@]1(C)O[C@@H]21	16.6% (inactive)
COC(=O)[C@H](Cc1cn(C)cn1)NC(=O)[C@H](CC(C)C)NC(=O)Nc1cc(C(F)(F)F)cc(C(F)(F)F)c1	-99.2% [100 µM] (active)
CCOC(=O)c1cc(C(=O)OCC)c(C)nc1C	103% (inactive)
COC(=O)[C@@H](Cc1c[nH]c2ccccc12)NC(=O)/C=C/c1ccccc1	31.7% (inactive)
CCOC(=O)C(CCCCC(NC(C)=O)(C(=O)OCC)C(=O)OCC)(NC(C)=O)C(=O)OCC	104% (inactive)
